# Experimental data: PubChem BioAssay (NCI)
# This is part of a sample that, as a whole, favours compounds with a hit. Of some 83,000 tested, about 20% had one in any assay.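 96-well plates, one dose, 48 hours. Percent growth reported; active if below 10.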 Calls of active or inactive are those of the source.
# Tested on: MDA-MB-468 breast
# Experiment: NCI-60 one-dose screen, 48 h (100 = growth as untreated, 0 = no growth, -100 = all killed)
# Settings: 10 µM unless noted
row,SMILES,growth
1,CN(C)Cc1cccs1,87.2% (inactive)
2,COC(=O)c1ccc2[nH]c(O)c(C(=Nc3ccc(N(C)C(=O)CN4CCN(C)CC4)cc3)c3ccc([N+](=O)[O-])cc3)c2c1,85.9% (inactive)
3,Cc1cc(N2CCOCC2)nc(N(CCCNc2ccnc3cc(Cl)ccc23)Cc2ccc3c(c2)OCO3)n1,-63.6% (active)
4,CC(C)c1cccc(C#N)c1,99.4% (inactive)
5,CCCCCCCCCCCCCCCC[N+]1(CC)CCCC1,-35.7% (active)
6,O=C(Nc1nc(-c2ccccc2)nc2c1sc(=S)n2-c1ccccc1)C(F)(F)F,105% (inactive)
7,Cc1ccc(NC(=O)c2ccc(CN3CC[C@H](N(C)C)C3)c(C(F)(F)F)c2)cc1Nc1nccc(-c2cncnc2)n1,-36.5% (active)
8,C/C(=C(/c1ccccc1)c1ccc(N2C(=O)c3cccc4c(NCc5ccccc5)ccc(c34)C2=O)cc1)c1ccccc1,116% (inactive)
9,CC1CC(C(C)(C)C)C(=O)C(C(C)(C)C)C1 (stereo not drawn),99.8% (inactive)
10,COc1ccc(/C=C/C(=O)c2cc(O)ccc2O)cc1,71.2% (inactive)
11,COc1ccc(/C=C/C(=O)Nc2cc(/C=C\c3cc(OC)c(OC)c(OC)c3)cc(OC)c2OC)cc1OC,17.5% (inactive)
12,O=C(/C=C/c1cccc(O)c1)c1ccc(O)cc1,40.9% (inactive)
13,C/C(=N\NC(=O)/C=C/CC(=O)O)c1nnn(-c2ccc([N+](=O)[O-])cc2)c1C,99.8% (inactive)
14,CCCCCCCCCCCC1N=C(N)N=C(N)N1c1cccc(Br)c1 (stereo not drawn),-92.7% (active)
15,Clc1ccc(-n2cnc3c(Cl)ncnc32)cc1Cl,48.3% (inactive)
16,C#CCN1C(=O)/C(=c2\sc3n(c2=O)C2C(NN=3)N(CC)C(=O)N2CC)c2ccccc21 (stereo not drawn),-26.9% (active)
17,N[C@@H]1CCC[C@H]1NCCCCN1C(=O)c2cccc3cc([N+](=O)[O-])cc(c23)C1=O,31.9% (inactive)
18,C=CCSc1nnc(COc2ccc3c(C)c(Cc4ccccc4)c(=O)oc3c2C)o1,113% (inactive)
19,N#Cc1cn(Cc2ccc(Cl)cc2Cl)c(C(=O)c2ccc(Br)cc2)c1N,75.5% (inactive)
20,COc1ccc(C(=O)NCCNc2nccc(-c3c(-c4ccc(F)cc4)nc4sccn34)n2)cc1,67.5% (inactive)
21,COc1cc(C(=O)n2nc(N3CCOCC3)c3cc(-n4cccc4)ccc32)cc(OC)c1OC,49.2% (inactive)
22,Cc1[nH]c(C2CC(c3ccc(C(F)(F)F)c(F)c3)=NN2c2ccccc2)c(C)c1C(=O)NCC(F)(F)F (stereo not drawn),86.5% (inactive)
23,OC(c1ccc(Cl)cc1)(c1ccc(Cl)cc1)C(O)(c1ccc(Cl)cc1)c1ccc(Cl)cc1,12.6% (inactive)
24,CCCN1CCN(c2ccc3nc(-c4ccc5nc(-c6cc(OC)c(OC)c(OC)c6)[nH]c5c4)[nH]c3c2)CC1,47.1% (inactive)
25,C=CCc1cc(Nc2c3ccc(Cl)cc3nc3ccc(OC)cc23)cc(CN(CC)CC)c1O,-19.1% (active)
26,Cc1c(C(N)=O)sc2ncn(Cc3ccccc3)c(=O)c12,99% (inactive)
27,O=C(N=Nc1c(O)[nH]c2ccc(F)cc12)c1cc2ccccc2[nH]1,124% (inactive)
28,COc1cc(-c2nc(SCCC(C)C)nc(Nc3ccccc3)c2C#N)cc(OC)c1OC,112% (inactive)
